Pf growth 96h = inhibits malaria parasite growth, 96 h; P. falciparum luciferase reporter growth, 96 h; Potency, µM (doses to about 28.7 µM), for the others: at the top dose activity change, negative = inhibition, hits mostly inhibitors; hit rate 6.9% among 320,000; note: % is set by controls: 0 for no effect and ±100 for the full control effect
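96 h incubation, 37 C, 5% CO2, of luciferase-reporter P. falciparum-infected RBCs (2% hematocrit, 0.05% parasitemia final) with test compounds; endpoint luminescence.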
Sm TGR inh = inhibitors of Schistosoma mansoni thioredoxin glutathione reductase; Q962Y6; purified TGR, DTNB reduction, TNB absorbance 405 nm; Potency, µM (series often up to 114 µM), without a hit: at the top dose activity change, negative = inhibition, hits mostly inhibitors; hit rate 3% among 360,000; AID 485364; note: % is set by controls: 0 for no effect and ±100 for the full control effect; nearly all actives have a fitted effect of over 60% in size
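Kinetic colorimetric format: TGR-catalysed, NADPH-driven DTNB reduction monitored via TNB absorbance. Enzyme dispensed at 20 nM; compound exposure 15 min at room temperature before reaction start.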
AmpC no deterg = inhibitors of E. coli AmpC beta-lactamase without detergent. Potency, µM (top dose mostly 57.1 µM), without a hit: top-dose activity change, negative = inhibition, usual class: inhibitors. AmpC nitrocefin hydrolysis, absorbance 480 nm, 0.0001% Triton. AID 485341. hit rate 0.52% among 330,000. P00811;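 note: plate controls were no compound for no effect and no enzyme for full effect; nearly all actives have a fitted effect of over 20% in size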
Target sequence (P00811 whole entry, looked up): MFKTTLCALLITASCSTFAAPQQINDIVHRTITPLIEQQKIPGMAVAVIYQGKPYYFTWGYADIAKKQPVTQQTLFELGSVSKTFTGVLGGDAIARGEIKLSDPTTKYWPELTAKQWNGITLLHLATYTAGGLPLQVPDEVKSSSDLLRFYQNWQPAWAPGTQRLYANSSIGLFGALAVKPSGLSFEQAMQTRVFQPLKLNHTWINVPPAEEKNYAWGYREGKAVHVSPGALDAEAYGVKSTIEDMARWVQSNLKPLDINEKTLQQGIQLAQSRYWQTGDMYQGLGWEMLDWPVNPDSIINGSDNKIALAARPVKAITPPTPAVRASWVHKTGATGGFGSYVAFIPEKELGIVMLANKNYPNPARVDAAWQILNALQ
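20 mM phosphate pH 7.0 + 0.01% (detergent screen) or 0.0001% Triton X-100; 5.3 nM AmpC reagent; cpd preinc 15 min RT; nitrocefin (800 uM stock) to start; A480 q20 s × 4 min; Activity was normalised to no-enzyme and no-compound control wells.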
Pf growth 48h = P. falciparum growth inhibition at 48 hours (one generation); Potency, µM (doses to about 28.7 µM), for the others: at the top dose activity change, negative = inhibition, actives largely listed as inhibitors; P. falciparum luciferase growth in erythrocytes, 48 h; hit rate 5.9% among 310,000; note: % is set by controls: 0 for no effect and ±100 for the full control effect
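A one-generation exposure of luciferase-tagged malaria parasites in RPMI 1640/Albumax erythrocyte culture, 37 C and 5% CO2. Inhibition is inferred from decreased luminescence after adding detection reagent.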
AmpC inh detg = inhibitors of E. coli AmpC beta-lactamase with detergent; hit rate 0.041% among 370,000; AmpC hydrolysis of nitrocefin, absorbance 480 nm, 0.01% Triton; Potency, µM (titrated, usually from 114 µM), without a hit: at the highest dose activity change, negative = inhibition, actives largely listed as inhibitors; AID 485294;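 note: 0% = no-compound wells and -100% = no-enzyme wells; nearly all actives have a fitted effect of over 25% in size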
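AmpC (5.3 nM in the dispensed reagent) in 20 mM phosphate pH 7.0 with 0.01% (detergent screen) or 0.0001% Triton X-100 was preincubated with compounds for 15 min at room temperature. Nitrocefin was then added from an 800 uM solution, and hydrolysis was followed at 480 nm.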
SARS PLpro yeast = SARS-CoV PLP inhibition in yeast | Potency, µM (series often up to 32.9 µM), for inactives: at the top dose activity, positive = growth rescue, most hits filed as activators | hit rate 0.19% among 330,000 | S. cerevisiae expressing SARS-CoV PLpro, growth rescue | AID 485353; calls by dose curve; note: 0% is about no effect; nearly all actives have a fitted effect of over 55% in size
An asterisk follows results filed as active; ? = inconclusive; nt = no result shown. This is a sample that favours compounds with a hit; in the whole collection about 12% have one here. Unless noted, calls come from the whole dose curve; as a rule, active = well fitted curve in the direction sought with a large enough effect; inconclusive = small, poorly fitted or top-dose-only effect, or another doubt; inactive = no such curve, though single readings can be large; an effect the other way counts as inactive or inconclusive. Potency is the fitted concentration of half-maximal effect.

SMILES	Pf growth 96h	Sm TGR inh	AmpC no deterg	Pf growth 48h	AmpC inh detg	SARS PLpro yeast
O=C(CN1C(=O)C(c2ccccc2)Oc2cccnc21)NCc1ccccc1F (stereo not drawn)	9.3µM*	-3%	-47%	?	0%	-5%
Cc1ccc2nc(NC(=O)C3CCCN(S(=O)(=O)c4cccnc4)C3)sc2c1 (stereo not drawn)	8%	-10%	-19%	13µM*	?	4%
CCCNC(=O)CCc1nnc2ccc(N3CCN(c4cccc(OC)c4)CC3)nn12	nt	0%	nt	nt	-10%	nt
Cc1c(Cl)cccc1NC(=O)COC(=O)c1c2c(nc3ccccc13)CCN(Cc1ccccc1)C2	2.9µM*	17%	8%	13µM*	1%	-9%
CC(=O)Nc1sc(N/N=C/c2ccccc2)nc1-c1ccc(C)cc1	?	8%	-32%	7.4µM*	-3%	3%
COc1ccc([N+](=O)[O-])cc1NC(=S)Nc1ccccc1	0%	28µM*	-22%	nt	4%	-3%
COCc1nc2ccccc2n1CCOc1cccc(C)c1	nt	-1%	nt	nt	-2%	nt
COC(=O)C(=Cc1ccc(-c2ccsc2C(=O)OC)o1)C(=O)OC	-15%	-1%	0%	-9%	-1%	-1%
OCC1(CCOc2ccccc2)CCN(Cc2ccc3c(c2)OCCO3)CC1	12µM*	19%	29%	-10%	6%	1%
CCOc1ccccc1CNC(=O)c1cc2c(=O)n(Cc3ccccc3)ccc2nc1C	nt	-9%	nt	nt	-8%	nt
COC(=O)CCC(=O)OC1(C)C(=O)C=C2C=C(C3CC3)N(Cc3ccccc3)C=C2C1=O (stereo not drawn)	?	-17%	49%	?	4%	1%
COc1cc2c(C#N)c(N3CCN(c4ccccc4OC)CC3)nc(N)c2c(N)n1	8.3µM*	-6%	?	2.1µM*	-2%	-19%
COc1ccc(C2=CC(=O)OC(C)(c3ccccc3)O2)cc1 (stereo not drawn)	96%	-9%	-14%	12µM*	1%	13%
C[C@@]12C(=O)N(CCc3c[nH]c4ccccc34)CC(=O)N1[C@H]1c3ccccc3OC[C@@H]1[C@@H]2c1ccccc1	6.6µM*	-1%	0%	12µM*	4%	?
Cc1cc(C)c(OCC(=O)NCC(c2ccco2)N2CCCCC2)c(C)c1 (stereo not drawn)	12µM*	-1%	72%	13µM*	1%	0%
CC(C)c1ccc(NC(=O)C(NS(=O)(=O)c2ccc3c(c2)CCC(=O)N3)c2ccccc2)cc1 (stereo not drawn)	nt	-2%	nt	nt	-1%	nt
Cc1nc(-c2ccc(F)cc2)c(CC(=O)N(C)CC(=O)Nc2ccccc2Cl)s1	13µM*	-19%	-7%	-15%	-1%	-6%
Cn1c2c(c(=O)n(C)c1=O)[C@@]1(C(=O)Nc3ccccc31)C(C#N)=C(N)O2	13µM*	?	-9%	?	0%	-18%
O=C(CSc1ccc(Br)cc1)Nc1cccc(S(=O)(=O)N2CCOCC2)c1	-3%	0%	-17%	?	0%	3%
Cc1ccc(NC(=O)c2oc3ccc(S(=O)(=O)N4CCCCCC4)cc3c2C)cc1Cl	nt	3%	nt	nt	8%	nt
O=C1NC(=S)N(Cc2ccco2)C(=O)/C1=C\c1cccs1	10%	3.5µM*	-60%	-23%	45µM*	2%
C=CCOc1ccc(CC2C(=O)N(C)C(=O)N(C)C2=O)cc1	1%	25µM*	10%	3.7µM*	-2%	6%
O=c1cc(C(F)(F)F)[nH]c(=S)n1-c1ccccc1	3%	22µM*	-9%	7%	6%	0%
CCOc1ccccc1C(=O)NC(C(=O)N(C)Cc1ccc2c(c1)OCO2)C(C)C (stereo not drawn)	?	-5%	0%	?	-1%	1%
Cc1ccc(C)c(N2CCN(C(=O)Cn3cnc4sc(C)c(S(=O)(=O)N5CCN(c6ncccn6)CC5)c4c3=O)CC2)c1	nt	6%	nt	nt	5%	nt
SMILES	Pf growth 96h	Sm TGR inh	AmpC no deterg	Pf growth 48h	AmpC inh detg	SARS PLpro yeast
Cc1cc(C)n(-c2nc3ccccc3nc2N2CCN(C(=O)c3ccc(F)cc3)CC2)n1	nt	-16%	80%	?	1%	2%
O=C(Oc1ccccc1C(=O)Nc1ccccc1)c1ccc(Br)c([N+](=O)[O-])c1	41%	?	-37%	33%	4%	-76%
COc1ccc(-c2cnc(N)nc2-c2ccc(OCc3ccccc3)cc2O)cc1	15µM*	-11%	-45%	?	-5%	-2%
COc1cccc(C(=O)Nc2ccccc2OC(F)(F)F)c1	4%	0%	-17%	14%	2%	-1%
Cc1oc(-c2ccc(Cl)cc2)nc1CSc1nnc(C)n2c1cc1sccc12	nt	4%	nt	nt	19%	nt
CCN1C(=O)[C@H]2[C@@H](c3ccc(-c4cccc(Cl)c4)cc3)N[C@@](Cc3ccccc3)(C(=O)OC)[C@H]2C1=O	4.7µM*	?	74%	4.7µM*	-6%	-14%
O=C(NCc1ccccc1)C1CCCN(S(=O)(=O)c2ccc(F)cc2)C1 (stereo not drawn)	12µM*	-22%	-7%	-4%	4%	21%
COc1ccccc1C(=O)N(Cc1ccccc1)c1ccc(C)cc1	?	15%	26%	?	2%	-7%
COc1ccc(C(=O)N(Cc2ccccc2)c2cccc(C)c2)c(OC)c1OC	?	-11%	-9%	0%	2%	-5%
Cc1ccc2nc(N3C(=O)C(O)=C(C(=O)c4ccco4)C3c3ccc(O)cc3)sc2c1 (stereo not drawn)	?	-30%	-11%	-8%	-2%	3%
Nc1cc(=O)[nH]c(=S)n1-c1ccccc1	-11%	-3%	0%	nt	-1%	6%
CC(CNC(=O)c1csc2c1CCCCC2)c1ccccc1 (stereo not drawn)	nt	-1%	nt	nt	12%	nt
Cc1nn(C)c(C)c1S(=O)(=O)N1CCCC(C(=O)NCCc2ccc(Cl)cc2)C1 (stereo not drawn)	?	0%	72%	-7%	?	8%
O=C1c2ccccc2-c2onc3ccc(NCc4ccco4)c1c23	25%	11µM*	?	-28%	-15%	-12%
CCOc1cccc(CNc2ccc(O)cc2)c1OCc1ccc(Cl)cc1	-11%	32µM*	-34%	?	-16%	-17%
Cc1cccc2cc(CN(Cc3ccco3)C(=O)c3ccco3)c(=O)[nH]c12	-29%	5%	-8%	-28%	?	-1%
CCOc1ccccc1C1CC(=O)NC(SCC)=C1C#N (stereo not drawn)	nt	-1%	-2%	-10%	?	3%
COc1ccc(C(=O)NCC(c2ccco2)S(=O)(=O)c2cccs2)cc1OC (stereo not drawn)	nt	1.3µM*	nt	nt	4%	nt
COc1ccccc1N(C)S(=O)(=O)c1ccc(C(=O)Nc2ccc(N3CCOCC3)cc2)cc1	0%	7%	56%	0%	4%	0%
COc1ccc(C(O)C(CN2CCOCC2)c2ccccc2)cc1 (stereo not drawn)	9.3µM*	1%	2%	?	-5%	0%
